Assay results published in PubChem BioAssay (NCI).
About 83,000 compounds went through this panel and 20% of them were active in at least one assay; those are over-represented in the sample as a whole.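 The test compound was applied at a single concentration to cells in 96-well plates for 48 hours, and percent growth was recorded.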 Values without a mark were called inactive. Active and inactive are the calls of the source. How the source made its calls: active means growth percent below 10; inactive means the rest.

These compounds were tested on MDA-MB-468 breast (assay: NCI-60 one-dose screen, 48 h (100 = growth as untreated, 0 = no growth, -100 = all killed)). Settings: 10 µM unless noted.

Row | SMILES | growth
1 | CCCCCCCCCCCC(c1ccccc1)[N+](C)(C)C (stereo unspecified) | -45.6% (active)
2 | CN(C)CCCNc1nn2c(=O)c3ccccc3nc2c2ccccc12 | 53.4%
3 | COc1ccc2nc3cc(Cl)ccc3c(Nc3ccc(N(C)C)cc3)c2c1 | 73.7%
4 | CCn1cc(-c2ccnc3[nH]c(-c4cccc(CN(C)C)c4)cc23)c(-c2ccc(NC(=O)N(C)C)cc2)n1 | 56.5%
5 | CN(C)c1ccc(-c2cc(-c3ccc(Nc4nc(Nc5ccccc5)nc(Nc5ccc(Cl)cc5)n4)cc3)nc(N)n2)cc1 | 74.3%
6 | NC1(CO)COC(c2ccccc2)OC1 (stereo unspecified) | 99.7%
7 | O=C(CCCCC(=O)N/N=C\c1ccccc1O)N/N=C\c1ccccc1O | 22.4%
8 | O=C1[C@H]2Cc3c([nH]c4ccccc34)[C@@H](c3ccc(Br)cc3)N2C(=O)CN1C1CCN(CC2CCCCC2)CC1 | -84.6% (active)
9 | Cc1nn2c(-c3nc4cc(Cl)c(Cl)cc4[nH]3)c(-c3ccc(F)cc3)nc2s1 | 8.3% (active)
10 | Clc1ccc(Cc2nnc3sc(-c4cccnc4)nn23)cc1 | 94.2%
11 | COc1ccc(-c2ccc(-c3ccc(C(=N)N)nc3)s2)cc1 | -69.9% (active)
12 | CN1CCN(S(=O)(=O)O[C@@H]2C(=O)N(c3cc4c5ccccc5ccc4c4ccccc34)[C@H]2c2ccc(F)cn2)CC1 | 90.8%
13 | Cc1ccc(CNc2c3ccccc3nc3ccccc23)cc1 | 7.18% (active)
14 | COc1cc(-c2nn(-c3ccc(NC(=O)NCCNS(=O)(=O)c4ccc(F)cc4)cc3)cc2-c2ccncc2)ccc1Cl | -27% (active)
15 | C=C1C(=O)O[C@H]2[C@H]1CC/C(CNC(=O)/C=C/c1cc(OC)c(OC)c(OC)c1)=C\CC[C@@]1(C)O[C@@H]21 | -57.6% (active)
16 | CCCCC1=C(Br)C(=O)c2nc(C)ccc2C1=O | 92.6%
17 | CC1=C(NCCN2CCCC2)C(=O)c2c(OCc3ccc(F)c(Cl)c3)cccc2C1=O | 67.1%
18 | CCOc1cccc(/C=N\Nc2nc(=O)cc(C(=O)OC)s2)c1O | 49.9%
19 | Cc1nn(-c2ccccc2)c2c1N=c1s/c(=C\c3cn(-c4ccccc4)nc3-c3ccc(Cl)cc3)c(=O)n1C(C)N2 (stereo unspecified) | 86.6%
20 | CN1CCN(CCCOc2ccc3nc(Nc4ccc(F)c(F)c4)ccc3c2)CC1 | 9.52% (active)
21 | O=C(O)Cc1ccc(O)c(O)c1 | 86%
22 | COc1ccc2[nH]c(C(=O)OCc3ccc4c(Cl)cc(Cl)c(O)c4n3)cc2c1 | -83.1% (active)
23 | CC(=O)n1cc(C=O)c2ccccc21 | 112%
24 | O=Cc1c(OCc2cnnn2CC(=O)Nc2ccc(Br)cc2)ccc2ccccc12 | 95.6%
25 | Cc1cc(C)nc(NC(N)=NCCc2ccccc2)n1 | -3.56% (active)
26 | COc1ccc(-c2cn[nH]c2-c2ccc(OC)c(O)c2)cc1 | 47.1%
